In the library only some 7.5% were active in any assay of this set; here they are far more common.
NPC1 promoter act: activators of NPC1 promoter. Potency, µM (titrated, usually from 9.22 µM), actives largely listed as activators. Huh7 NPC1 promoter luciferase reporter, 24 h. 320,000 compounds, 2.4% hits; note: nearly all actives have a fitted effect of over 60% in size
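Stably transfected Huh7 (NPC1 promoter→luciferase), 1500 cells/well in Opti-MEM + 10% FBS, 2 h settle, then compound 24 h at 37 °C. Luminescence after 10 min with Amplite reagent.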
Rab9 promoter act: activates the Rab9 promoter | Huh7 Rab9 promoter-luciferase reporter, luminescence, 24 h | Potency, µM (titrated, usually from 9.22 µM), hits mostly activators | 320,000 compounds, 2.8% hits; note: nearly all actives have a fitted effect of over 60% in size
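Rab9 promoter-driven luciferase in stably transfected Huh7 cells; 1500 cells/well rested 2 h, exposed to compound in DMSO for 24 h at 37 °C, 5% CO2. Luminescence read 10 min after adding luciferase reagent at ambient temperature.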
ELG1 genotoxic: genotoxicity induction in ELG1-luciferase HEK293T cells; HEK293T ELG1-luciferase reporter, luminescence, 16 h; Potency, µM (series often up to 46 µM), hits mostly activators; 330,000 compounds, 1.3% hits; AID 504466; note: nearly all actives have a fitted effect of over 60% in size
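HEK293T cells expressing luciferase-tagged ELG1 were treated with compound or DMSO for 16 hr at 37°C. Luciferase activity was then read after 30 min with ONE-Glo at room temperature; rising signal flags genetic stress.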
FLuc modulator: firefly luciferase modulation, counter-screen for miR-21 project; P08659; purified FLuc, Km substrates, luminescence inhibition; Potency, µM (doses to about 57.5 µM), most hits filed as inhibitors; 360,000 compounds, 6.9% hits; note: nearly all actives have a fitted effect of over 55% in size
Target sequence (P08659 whole entry, looked up): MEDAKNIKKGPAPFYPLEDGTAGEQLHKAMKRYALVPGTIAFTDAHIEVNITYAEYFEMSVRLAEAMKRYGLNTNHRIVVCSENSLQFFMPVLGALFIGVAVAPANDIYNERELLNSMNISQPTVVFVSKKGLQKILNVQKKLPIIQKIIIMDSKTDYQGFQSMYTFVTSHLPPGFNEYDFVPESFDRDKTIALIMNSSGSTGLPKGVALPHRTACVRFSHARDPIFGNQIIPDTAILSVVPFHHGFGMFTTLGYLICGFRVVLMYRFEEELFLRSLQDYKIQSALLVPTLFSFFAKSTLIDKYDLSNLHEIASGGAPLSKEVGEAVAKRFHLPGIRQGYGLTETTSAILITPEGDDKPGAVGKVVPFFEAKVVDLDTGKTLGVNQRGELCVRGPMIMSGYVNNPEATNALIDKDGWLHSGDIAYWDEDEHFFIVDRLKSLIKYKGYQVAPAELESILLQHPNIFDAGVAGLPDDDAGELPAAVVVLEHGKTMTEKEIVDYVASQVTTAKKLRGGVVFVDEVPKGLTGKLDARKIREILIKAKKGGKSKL
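Purified P. pyralis luciferase, 10 nM final, with Km-level 10 uM D-luciferin and 10 uM ATP in 50 mM Tris acetate pH 7.5, 10 mM Mg acetate, 0.01% Tween-20, 0.05% BSA; 6-point qHTS titration about 60 µM downward; luminescence read.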
SMN2 splice enh: increases expression of the SMN2 splice variant | HEK293 SMN2-luciferase splicing reporter, luminescence, 30-36 h | 210,000 compounds, 2.8% hits | AID 1458 | Potency, µM (top dose mostly 46.1 µM), usual class: activators; note: nearly all actives have a fitted effect of over 55% in size
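HEK293 cells carry an SMN2 minigene-luciferase reporter in which exon 7 inclusion puts luciferase in frame. Cells were seeded at 2000 cells/well, attached for 10-12 hours, then exposed to compounds for 30-36 hours at 37C before ONE-Glo luminescence.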
Numbers stand for hits; . = inactive; ? = inconclusive; / = no result shown; [ ] = another dose, or the depositor's remark. Calls come from the whole dose curve; as a rule, active = well fitted curve in the direction sought with a large enough effect; inconclusive = small, poorly fitted or top-dose-only effect, or another doubt; inactive = no such curve, though single readings can be large; an effect the other way counts as inactive or inconclusive.

SMILES | NPC1 promoter act | Rab9 promoter act | ELG1 genotoxic | FLuc modulator | SMN2 splice enh
O=C(CCOc1ccccc1)Nc1nnc(-c2ccc3c(c2)OCCO3)o1 | . | . | . | 10.7µM | .
COc1ccc(-c2csc(-c3cccs3)n2)c(OC)c1 | ? | 1.3µM | 2.1µM | 3.4µM | 11µM
COc1ccccc1-n1c(C)cc(/C=C2\C(=N)N3N=C(CC(=O)N4CCOCC4)SC3=NC2=O)c1C | . | . | . | 24µM | /
CCC(=O)N1CCc2cc(Br)cc(S(=O)(=O)CCC(=O)N3CCN(c4cccc(C(F)(F)F)c4)CC3)c21 | / | / | / | . | .
O=C(OCc1nnc(-c2ccccc2)o1)c1ccc(CO)cc1 | . | . | . | . | .
CC1CC(C)CN(C(=O)c2ccc3c(=O)n(Cc4ccc5c(c4)OCO5)c(=S)[nH]c3c2)C1 (stereo not given) | . | . | . | . | .
CCOc1ccc(-c2nc3ccccc3c(=O)o2)cc1 | 3.5µM | 1.4µM | ? | 0.43µM | 16µM
CCOC(=O)CSC1=NC(=O)/C(=C\c2ccc(OC(C)=O)cc2)S1 | . | . | ? | 19µM | .
O=C(NCc1cccc(Cl)c1)C1CCCN(c2nn3cc(-c4ccc(F)cc4)nc3s2)C1 (stereo not given) | / | / | / | 9.5µM | /
Cc1ccc(S(=O)(=O)N/N=C\c2ccc3c(c2)OCO3)cc1 | . | . | . | 15.1µM | .
COc1ccc(C(=O)/C=C2\Sc3ccccc3N2C)cc1 | 0.71µM | 0.89µM | 1.6µM | 1.2µM | 7.9µM
N/C(=N/OC(=O)c1ccccc1Cl)c1ncc([N+](=O)[O-])s1 | ? | . | ? | 4.26µM | /
Cc1ccc(-c2cn3c(=O)cc(C)[nH]c3n2)cc1 | 1.6µM | 0.79µM | ? | 0.85µM | 10µM
COc1ccc(/C=C/C(=O)c2ccccc2)cc1COc1ccc(F)cc1 | . | . | . | 9.5µM | .
CCOC(=O)c1cnc2c(Cl)cc(Cl)cc2c1Nc1cc(C(=O)O)ccc1C | / | / | / | 12µM | .
O=C(CC1OC(=O)c2ccccc21)Nc1cc(Cl)ccc1N1CCCC1 (stereo not given) | . | . | . | . | /
CCOc1ccc(CC(=O)Nc2sc(Cc3ccccc3)c(C)c2C(N)=O)cc1OCC | . | . | . | . | .
CCN(C[C@H]1N[C@@](CC)(C(=O)OC)[C@H]2C(=O)N(Cc3ccccc3)C(=O)[C@@H]12)C(=O)c1ccccc1 | / | / | . | / | /
Cc1cccc(N2CCN(C(=O)c3cn(CC(C)C)c(=O)c4c3c3ccccc3n4C)CC2)c1C | / | / | / | . | .
O=[N+]([O-])c1cc2c(cc1C=Nc1ccccc1)OCO2 | . | . | . | . | .
CC(C)(C)n1ncc2c(=O)n(CC(=O)NCc3ccc(F)cc3)cnc21 | 0.501µM | 0.355µM | 4.11µM | 4.26µM | 8.91µM
Cc1ccc(NC(CC(=O)c2ccccc2)c2ccc(F)cc2)cc1 (stereo not given) | . | . | . | . | .
O=C(N/N=C/C1CC=CCC1)c1cc(Br)ccc1O (stereo not given) | . | . | . | 13µM | .
COc1cc2c(cc1NC(=O)c1ccccc1F)CCCC2 | . | ? | ? | 11µM | 22µM
CCn1cc(CN2CCC(n3nccc3NC(=O)CCc3ccccc3)CC2)cn1 | . | . | . | . | /
SMILES | NPC1 promoter act | Rab9 promoter act | ELG1 genotoxic | FLuc modulator | SMN2 splice enh
O=C(NNc1ccc([N+](=O)[O-])cc1)Nc1ccccc1 | . | . | . | 21µM | /
COc1ccccc1Nc1nc(-c2ccc(F)cc2)c2c(n1)-c1ccccc1OC2 | / | / | / | . | /
O=S(=O)(c1cccc(-c2cn3cccnc3n2)c1)N1CCCCCC1 | . | . | . | . | .
COCCn1c(C)cc(C(=O)CSc2nncn2-c2ccccc2)c1C | . | . | . | 19µM | .
CC(=O)Oc1ccc(/C(C)=N/N2CCN(Cc3ccc(C)cc3)CC2)cc1 | . | . | . | . | /
Cc1cc(C)cc(OCC(=O)Nc2cccc(-c3nc4ccccc4[nH]3)c2)c1 | / | / | / | 10.7µM | .
CCOc1cc(Br)c(COc2ccc(C)nc2[N+](=O)[O-])cc1OCC | . | . | . | . | /
COc1cc2ccccc2cc1C(=O)NC1CCCCC1 | . | ? | . | 12µM | /
Cc1ccccc1N(C(=O)Cc1cccs1)C(C(=O)NCC1CCCO1)c1cccnc1 (stereo not given) | . | . | . | . | .
CCOC(=O)c1c(S(=O)(=O)N2CCC(C(=O)N3CCN(c4ccc(F)cc4)CC3)CC2)c(C)n(C)c1C | / | / | / | . | /
CNC(=O)c1sc(-c2ccc(Cl)cc2)nc1C | / | / | / | 15µM | ?
Cc1ccc(CNC(=O)CN2c3cccc4cccc(c34)S2(=O)=O)cc1 | . | . | . | 15µM | /
C=CCc1cc(/C=C2/NC(=O)N(CC)C2=O)cc(OCC)c1OCc1ccc(C(=O)O)cc1 | . | . | . | . | .
O=C(COc1ccccc1Cl)Nc1ccc(Cl)cn1 | 2.2µM | 1.4µM | 3.2µM | 0.95µM | 11µM
CCc1nc(SCC(=O)Nc2ccc(N(C)C)cc2)c2ccccc2n1 | . | . | . | . | /
c1ccc2[nH]c(-c3ccncc3)nc2c1 | . | . | . | ? | /
S=c1[nH]nc(CSCCOc2ccc(Cl)cc2Cl)o1 | . | . | . | 21µM | /
CN(C)Cc1c(O)ccc2c1O/C(=C\C=C\c1ccccc1)C2=O | . | . | . | 13µM | /
CCCNC(=O)c1cc(Cl)c(NC(=O)C2=CSCCO2)cc1OC | ? | ? | . | 19µM | /
CCCCC/C=C\C/C=C\C/C=C\C=C\C(O)CCCC(=O)O (stereo not given) | / | / | / | / | .
CCOC(=O)Cc1csc(NC(=S)NC(=O)c2ccc(Cl)cc2)n1 | . | . | . | 12µM | .
Ic1ccc2c(c1)N(c1ccccc1)c1cc(Nc3ccc4nc5ccc(I)cc5[n+](-c5ccccc5)c4c3)ccc1N2 | / | / | / | / | .[9.22 µM]
CCOC(=O)c1cc(=O)n2nc(-c3ccc(C)cc3)nc2s1 | . | . | . | 3µM | .
Cc1ccccc1-c1nc(C#N)c(N2CCC(C)CC2)o1 | . | . | . | 24µM | /
c1coc(C2=Nc3cccc4cccc(c34)N2)c1 | . | . | . | ? | .
SMILES | NPC1 promoter act | Rab9 promoter act | ELG1 genotoxic | FLuc modulator | SMN2 splice enh
Cc1nc2cc3nc(C)sc3cc2s1 | ? | 3.98µM | ? | 12µM | ?
O=C(Nc1nc(-c2cccs2)cs1)c1ccc(Cl)cc1 | . | . | ? | 11µM | .
CCOC(=O)N1CCN(C(=O)CN2C(=O)c3ccccc3S2(=O)=O)CC1 | . | . | ? | . | /
O=C(Nc1ccc(O)c(C(=O)O)c1)c1ccc2c(c1)C(=O)N(CC1CCCO1)C2=O (stereo not given) | . | . | . | 9.5µM | .
CC1CCCCN1C(=O)CSc1nc2ccccc2nc1Cc1ccc(Cl)cc1 (stereo not given) | / | / | / | . | /
C[C@H](CO)N1C[C@H](C)[C@@H](CN(C)S(C)(=O)=O)Oc2c(NC(=O)c3ccncc3)cccc2C1=O | / | / | . | / | /
COC(=O)c1ccc(NC(=O)C2CCCO2)cc1 (stereo not given) | ? | ? | ? | ? | .
CC1CC(C)CN(C(=O)CSc2nnc(-c3ccc(F)cc3)o2)C1 (stereo not given) | . | . | . | . | .
Cc1ccc(Cc2cn3cc(-c4ccc(F)cc4)nc3s2)cc1 | / | / | / | 0.76µM | ?
COc1ccccc1OCC(=O)Nc1cccc(S(=O)(=O)NC2=NCCCCC2)c1 | . | . | . | . | /
Cc1cc(C(=O)COC(=O)CCC(=O)c2ccc3c(c2)OCCO3)c(C)n1Cc1ccco1 | . | . | ? | 8.5µM | .
Cc1cc(/C=C(\C#N)C(=O)NCc2ccco2)c(C)n1-c1cccnc1 | ? | ? | ? | 15µM | /
Cc1cc(C)cc(NC(=O)Nc2ccc3c(c2)N(C)C(=O)CS3)c1 | . | . | . | ? | .
OC(COc1ccc2ccccc2c1Cl)CN1CCOCC1 (stereo not given) | ? | ? | ? | 16.9µM | ?
O=C(Nc1cccc(NC(=O)c2ccc(-c3ccc(Br)cc3)o2)c1)c1ccccc1 | . | . | . | 2.7µM | .
Cc1cc(C)cc(OCC(=O)OCC(=O)Nc2c(C)n(C)n(-c3ccccc3)c2=O)c1 | . | . | . | . | .
COC(=O)N/N=C(\C)c1ccc(-n2ccnc2)cc1 | . | . | . | . | .
